Screens deposited in PubChem by National Center for Advancing Translational Sciences (NCATS).
Sampled rows, rich in hits. Any-hit rate of the full collection: about 8%.
HCV inhibitor – HCV inhibition; Potency, µM (top dose mostly 41.8 µM), without a hit: top-dose activity change, negative = inhibition, most hits filed as inhibitors; Huh7.5.1 HCVcc-Cre infection, luciferase reporter, 44 h; AID 651820; 340,000 compounds, 3.4% hits; active means well fitted inhibition curve with a large enough effect; inconclusive means small, poorly fitted or top-dose-only effect, or another doubt; inactive means no such curve, though single readings can be large or run the other way; further: potency means the concentration at half of the fitted maximal effect; on the % scale 0 is the no-effect control and ±100 the full control effect
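Compounds are dispensed onto cells plated 4 h earlier at 1,000 per well, with HCVcc-Cre virus (about 0.5 moi) added next. Following 44 h of culture, luminescent signal is measured for 15 sec after 15 min with substrate at room temperature.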
Marburg entry inh – blocks Marburg virus binding to or entry into cells; Potency, µM (top dose mostly 37.8 µM), for the others: top-dose activity change, negative = inhibition, hits mostly inhibitors; Marburg virus pseudotyped entry inhibition, cell reporter; AID 540276; 300,000 compounds, 1.8% hits; calls by dose curve; tested in HEK293 cells; further: potency means the concentration at half of the fitted maximal effect; on the % scale 0 is the no-effect control and ±100 the full control effect
HCMV antiviral – blocks human cytomegalovirus replication; HFF cells, HCMV-luciferase reporter, 72 h; hits give low values; activity change, negative = inhibition, % at 57.5 µM; 410,000 compounds, 4.5% hits; in the data active means activity change below about -60%; inconclusive means no clear call, values can overlap the other calls; inactive means above about -39%; further: on the % scale 0 is the no-effect control and ±100 the full control effect
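Cell-based, HFFs, 1000 cells/well, 16 h 37C; cpds in DMSO + HCMV-luc, MOI 1 PFU/cell; 72 h 37C; OneGlo luminescence after 5 min RT; norm. to buffer vs Salinomycin 10uM.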
Lassa entry inh – inhibitors of Lassa virus binding or cell entry; 300,000 compounds, 1.2% hits; Potency, µM (doses to about 37.9 µM), inactives show at the top dose activity change, negative = inhibition, usual class: inhibitors; Lassa virus pseudotype entry inhibition, cell reporter; AID 540256; calls by dose curve; tested in HEK293 cells; further: potency means the concentration at half of the fitted maximal effect; on the % scale 0 is the no-effect control and ±100 the full control effect; nearly all actives have a fitted effect of over 50% in size
FMDV inh – antivirals against foot and mouth disease virus. Potency, µM (highest dose often 57.9 µM), without a hit: at the highest dose activity change, negative = inhibition, actives largely listed as inhibitors. FMDV antiviral cell-based qHTS. 410,000 compounds, 1.2% hits; calls by dose curve; tested in HEK293T cells; further: read-out not given here; potency means the concentration at half of the fitted maximal effect; on the % scale 0 is the no-effect control and ±100 the full control effect; nearly all actives have a fitted effect of over 45% in size
SARS PLP yeast – SARS-CoV PLP inhibition in yeast. 330,000 compounds, 0.19% hits. S. cerevisiae expressing SARS-CoV PLpro, growth rescue. Potency, µM (titrated, usually from 32.9 µM), inactives show at the top dose activity, positive = growth rescue, hits mostly activators; calls by dose curve; further: potency means the concentration at half of the fitted maximal effect; 0% is about no effect; nearly all actives have a fitted effect of over 55% in size
* hit, by the source's call; ? = inconclusive; nt = no result given; [ ] = another dose, or the depositor's remark.

SMILES	HCV inhibitor	Marburg entry inh	HCMV antiviral	Lassa entry inh	FMDV inh	SARS PLP yeast
Clc1ccc2nc(N3CCCCC3)[nH]c2c1	?	-22%	224	-26%	0%	-8%
C/C=C\c1ccccc1OCc1ccc(C(=O)O)o1	nt	11%[46.1 µM]	nt	nt	nt	nt
O=C1CN(C(=O)CSc2nc3ccccc3c(=O)n2CC2CCCO2)c2ccccc2N1 (stereo not given)	-19%	nt	-33	nt	?	1%
CCOC(=O)c1c(NC(=O)COC(=O)CC(NC(C)=O)c2ccccc2)sc(C(=O)NC)c1C (stereo not given)	10µM*	-8%	29	10%	5%	-5%
C(=C\c1ccc2ccccc2n1)/c1ccccc1	-8%	nt	36	nt	-84%	-7%
Cc1onc(-c2ccccc2)c1C(=O)NCCN1Cc2ccccc2OC(c2ccsc2)C1 (stereo not given)	nt	nt	nt	nt	-19%	nt
NC(=O)CC(NC(=O)Cc1ccc(Br)cc1)c1ccc(NC2CCN(Cc3ccccc3)CC2)c([N+](=O)[O-])c1 (stereo not given)	2%	nt	-93*	nt	9%	-3%
COC(=O)c1ccccc1NC(=O)Cc1nc(-c2ccc(OC)cc2)no1	nt	nt	-2	6%[46.1 µM]	-2%	nt
CCCCOc1cccc(C(=O)N(Cc2cccs2)c2ccc(OC)cc2)c1	nt	?	-60*	-11%[46.1 µM]	-23%	nt
Cc1ccc(Cc2c(-c3ccco3)nc3c(C)cc(Br)cn23)cc1	nt	nt	-102*	nt	-29%	nt
CCc1ccc(/C=C(\C)C(=O)c2c(C)cc(C)[nH]c2=O)cc1	2%	nt	-20	nt	8%	0%
COC(=O)[C@H](COC(C)(C)C)NC(=O)O[C@@H]1C(=O)c2ccc(OC)cc2O[C@H]1c1cccc(C(F)(F)F)c1	nt	-1%[14.2 µM]	nt	nt	nt	nt
COc1ccc(OC)c(NC(=O)C(Cc2ccccc2)NS(=O)(=O)c2ccc3c(c2)CCC(=O)N3)c1 (stereo not given)	nt	-5%[46.1 µM]	1	?	-22%	nt
C[C@@H](NC(=O)CN(c1ccccc1)S(=O)(=O)N(C)C)c1ccccc1	nt	1%[46.1 µM]	-105*	16%[46.1 µM]	-24%	nt
COc1ccc(/C=C(\C#N)c2nc3ccc(C)cc3[nH]2)cc1Oc1ccc(C(F)(F)F)cc1[N+](=O)[O-]	?	-28%	-68*	19%	0%	-6%
COc1ccccc1/C=C(\NC(=O)c1ccc(OC)c(OC)c1)C(=O)Nc1ccc([N+](=O)[O-])cc1	-17%	3%	-22	3%	-5%	-8%
COc1ccc(Cc2nc(-c3ccc(-n4cccc4)cc3)no2)cc1	-11%	4%	-24	2%	-9%	8%
CSc1ccc(-c2nc3cccc(C)n3c2Nc2ccc3c(c2)OCO3)cc1	nt	-1%[46.1 µM]	41	?	8%	nt
C[C@H](N)C(=O)OC(C)(C)Cc1ccc(Cl)cc1	nt	-14%	nt	nt	nt	nt
COc1cc(N2CCC(O)CC2)ccc1Nc1cc(Nc2ccccc2S(=O)(=O)C(C)C)c2cc[nH]c2n1	nt	nt	-36	nt	nt	nt
O=C(Nc1ccc2oc(-c3ccccc3)nc2c1)c1ccccc1F	?	1%	-89*	?	40%	2%
CSc1nc(Oc2cccc(C(F)(F)F)c2)cc(C(F)(F)F)n1	5%	?	1	3%	-17%	2%
Cc1oc2ncn(C)c(=O)c2c1C(=O)NCCCN(Cc1ccccc1)C(C)C	nt	nt	8	1%[46.1 µM]	?	nt
Cc1ccc(-c2ccc(CN3C(CC(C)C)C(=O)N(Cc4cn(CCC5OCCO5)nn4)CCS3(=O)=O)cc2)cc1 (stereo not given)	nt	?	-101*	nt	?	nt
O=C(N[C@@H]1c2ccccc2C2(CCN(C(=O)c3cc4ccccc4oc3=O)CC2)[C@H]1O)c1cccnc1	nt	nt	nt	nt	-4%	nt
SMILES	HCV inhibitor	Marburg entry inh	HCMV antiviral	Lassa entry inh	FMDV inh	SARS PLP yeast
COc1cc(NC(=O)C2CSC3(C)CCC(=O)N23)c(OC)cc1Cl (stereo not given)	10µM*	16%	4	-7%	-12%	5%
COc1ccc(-n2nc(C(=O)NCC(=O)NC3CCCC(C)C3C)c3ccccc3c2=O)c(OC)c1 (stereo not given)	-14%	-14%[46.1 µM]	-61*	?	-17%	2%
OC1CCCC1NCc1ccnc2cc(Cl)ccc12 (stereo not given)	1%	?	-5	1%[46.1 µM]	-8%	nt
COC(=O)Cc1c(C)c2ccc(OCC(=O)N3CCC(C)CC3)c(C)c2oc1=O	?	-26%	-14	-5%	35µM*	-5%
CC(=O)OC[C@H]1O[C@H](C#CC(C)(C)C)C=C[C@H]1OC(C)=O	nt	16%[14.2 µM]	nt	nt	nt	nt
Cc1cccc(C)c1OCC(=O)OC/C(O)=C(\C#N)c1nc2ccccc2[nH]1	25%	4%	?	4%	-8%	-2%
Cc1csc(SCC(=O)c2c(N)n(CC(C)C)c(=O)n(C)c2=O)n1	16µM*	-14%	-75*	-16%	?	3%
Cc1cccc(N2C(=O)C(CC(=O)Nc3cccc(F)c3)N(Cc3cccs3)C2=O)c1 (stereo not given)	nt	nt	-35	4%[46.1 µM]	12%	nt
C/C(=N\NC(=O)COc1ccccc1-c1ccccc1)c1ccccn1	5µM*	4µM*	-98*	5.6µM*	?	-3%
Cc1onc(-c2ccccc2Cl)c1C(=O)Nc1cccc2cccnc12	7.1µM*	?	-99*	?	?	-10%
COC(=O)/C=c1/s/c(=C(/C#N)C(=O)N2CCCCC2)n(-c2ccccc2)c1=O	2%	-33%	-69*	3%	-15%	5%
Fc1ccc(C2=NOC(c3nnc(-c4ccccc4)o3)C2)cc1 (stereo not given)	1%	nt	-65*	nt	0%	3%
COC(=O)c1cc2sc(Cl)cc2n1Cc1nc(-c2ccccc2F)oc1C	nt	0%[46.1 µM]	12	nt	-16%	nt
Cc1ccccc1CN1C(=O)c2ccccc2Sc2ccc(C(=O)NCCc3ccccc3)cc21	nt	nt	-25	?	-1%	nt
Cc1[nH]n(-c2ccccc2)c(=O)c1N=Nc1nccs1	?	?	-96*	?	4%	-30%
